RMI FANCM FP: blocks RMI1/RMI2 complex binding to FANCM MM2 peptide | Fluorescence polarization, RMI core complex with F-MM2 peptide; active compounds read low | FP signal (polarization) at 33 µM | 70,000 tested, 0.58% active | AID 1159607; in the data active means FP signal below about 40
An asterisk follows results filed as active; ! = not active in a repeat. Many of the other results were omitted from the sample, so hits are more common in it than they were.

SMILES	RMI FANCM FP
Cc1oc2nc(SCC(=O)Nc3nccs3)nc(NC(=O)c3ccccc3)c2c1C	68
CCOC(=O)c1c(-c2ccccc2)oc2c1cc(NS(=O)(=O)c1ccc(C)cc1C)c1ccccc12	60
Nc1nnc(-c2ccc([N+](=O)[O-])o2)s1	57
COc1ccc2nc(-c3nc4ccccc4s3)sc2c1	32
Cc1ccc(S(=O)(=O)N=C2C=CC(=O)C(Cl)=C2)c(C)c1	-12*
CC(=O)c1cccc(NC(=O)CSc2ccc(NC(=O)C3CC3)nn2)c1	68
O=C(Nc1scc2c(C(=O)O)nn(-c3ccc(C(F)(F)F)cc3)c(=O)c12)c1c(F)cccc1Cl	59
Cc1ccc(C)c(S(=O)(=O)N=C(c2ccc(Cl)cc2)N2CCOCC2)c1	105
COc1ccc2nc(-c3cccc(NC(=O)c4ccc(Cl)cc4Cl)c3)cn2n1	73
COc1ccc(S(=O)(=O)NCCN2CCN(c3ccccc3F)CC2)cc1	66
O=c1c2scc(-c3ccccc3)c2ncn1Cc1cc(=O)n2ccccc2n1	-6*
CC(C(=O)O)c1ccc(CC2CCCC2=O)cc1 (stereo unspecified)	47
COCCn1c(SCC(=O)Nc2ccccc2C(F)(F)F)nnc1-c1c[nH]c2ccccc12	60
O=C(CSc1nccc(-c2cccs2)n1)N1CCOCC1	60
c1ccc2c(c1)Nc1nc3ccccc3nc1O2	57
NC[C@H]1O[C@H](OC2[C@@H](N)C[C@@H](N)[C@H](O)[C@H]2O[C@@H]2O[C@H](CO)[C@@H](O)[C@H]2O)[C@H](N)[C@@H](O)[C@@H]1O (stereo partly specified)	49
CCCN1CCCc2cc(CCNC(=O)C(=O)Nc3ccccc3OCC)ccc21	163
COc1ccc(CCN2CCC(Nc3nc4ccccc4n3Cc3ccc(F)cc3)CC2)cc1	20*!
Cc1ccc(C)c(OCC(=O)N2CCC(C)CC2)c1	67
O=C(O)c1cccc2c1-c1ccc(I)cc1C2	54
CSc1nc(N)nc(N2CCSCC2)n1	54
CCn1nccc1C(=O)Nc1ccc2nc(N3CCN(C)CC3)sc2c1	61
Cc1nn(C2CCS(=O)(=O)C2)c2nc(-c3ccco3)cc(C(=O)Nc3nccs3)c12 (stereo unspecified)	64
O=C(Cc1csc(SCc2ccc(Br)cc2)n1)NC1CCCC1	66
Cc1cc(-c2ccccc2)nc2oc3c(SCC(=O)c4ccc(-c5ccccc5)cc4)ncnc3c12	32*
SMILES	RMI FANCM FP
O=C1/C(=C\c2ccco2)SC(=S)N1CCS(=O)(=O)O	65
CCOC(=O)c1ccc(N)cc1	56
CC(C)(C)NCC(O)COc1cccc2c1C[C@H](O)[C@H](O)C2 (stereo partly specified)	-57*!
COc1ccc(/C=N\N=C2\NC(=O)C(CC(=O)Nc3sc4c(c3C#N)CCCC4)S2)cc1 (stereo unspecified)	58
Cc1ccc2nc(C)c(NC(=O)Cc3ccccc3)c(=O)n2c1	73
CSc1scc2c1-c1nc(SCC(=O)C(C)(C)C)ncc1CC2	58
CCOc1ccccc1NC(=O)C(=O)Nc1ccc2c(c1)N(C(=O)C1CC1)CCC2	54
CCC(C(=O)Nc1cc(-c2cccs2)nn1-c1nc(C)c(C)c(=O)[nH]1)c1ccccc1 (stereo unspecified)	61
COc1cn2c(cc1=O)C(=O)N(CCNC(=O)c1cccc(Cl)c1)CC2	64
CCc1cc(Cl)c(OC)c(C(=O)NC[C@@H]2CCCN2CC)c1O	45
COc1ccccc1NC(=O)CSc1nc2c(sc(=S)n2-c2ccc(Cl)cc2)c(=O)[nH]1	63
CCOC(=O)CN/C(SC)=C(/C#N)C(=O)c1cccs1	52
CCCCOc1ccc(C(=O)NCCN2CCn3cc(OC)c(=O)cc3C2=O)cc1	64
O=C(CSc1ccc([N+](=O)[O-])cc1[N+](=O)[O-])Nc1cccc(C(F)(F)F)c1	14*
Cc1nc(SCc2ccccc2F)[nH]c(=O)c1CC(=O)NCc1cccs1	63
CC(=O)c1cccc(NC(=O)Cn2c(=O)nc(-c3ccccc3)c3cc(Cl)ccc32)c1	56
Cc1n[nH]c(=S)c2c1cnn2-c1ccc(F)cc1	73
O=C(Nc1cccc(C(F)(F)F)c1)N1CCN(c2ncccc2C(F)(F)F)CC1	55
Cc1ccc(C)c2sc(N(CC3CCCO3)C(=O)C3CCCC3)nc12 (stereo unspecified)	64
CC(=O)O[C@H]1C[C@@H]2CC[C@@H]3[C@H](CC[C@@]4(C)[C@H]3C[C@H]([N+]3(C)CCCCC3)[C@@H]4OC(C)=O)[C@@]2(C)C[C@@H]1N1CCCCC1	74
N#C/C(=C/c1ccc(-c2ccc(Cl)c(Cl)c2)o1)C(=O)Nc1ccccc1I	75
CSc1nnc(Sc2ncc([N+](=O)[O-])s2)s1	2*
CCOC(=O)c1cc(=O)c2ccc(OC(=O)c3cccnc3Oc3ccccc3)cc2o1	48
O=[N+]([O-])c1ccc(S(=O)(=O)c2ccccc2)cc1O	62
CCN1CCN(c2nc3ccccc3nc2C(C#N)S(=O)(=O)c2cccs2)CC1 (stereo unspecified)	69
SMILES	RMI FANCM FP
COc1ccc(-c2nn(-c3ccccc3)cc2/C=C2\SC(=O)NC2=S)cc1	27*
O=C(/C=C/c1ccc(Cl)cc1)c1ccc(NC(=O)c2cccnc2)cc1	100
CCCCCCCCCCCCCO	55
O=C(NCc1cccs1)c1ccccc1Cl	63
COC(=O)c1ccc2c(c1)C(=O)/C(=C/c1ccc(O)c(OC)c1)O2	72
Cc1ccc(C)c(S(=O)(=O)N=C2C=C(Cl)C(=O)c3ccccc32)c1	20*
Cc1nc2sc3c(c2c(=O)o1)CCCC3	53
CCn1nccc1C(=O)Nc1nc2cc3c(cc2s1)OCCO3	67
CCOc1ccccc1N=c1oc2c3c4c(cc2cc1C(=O)Nc1ccccc1OC)CCCN4CCC3	33*
Cc1nn2c(N)csc2nc1=O	19*
COc1ccc(C)cc1NC(=O)N1CCN(c2ccc3nnc(C4CC4)n3n2)CC1	68
COC(=O)/C(C#N)=C/c1ccc(SC)s1	32*
Cc1ccc(C)c(S(=O)(=O)N2C(=S)NC(=O)C2Cc2ccccc2)c1 (stereo unspecified)	75
COc1ccc(-c2cc(C(F)(F)F)n3nc(-c4cccs4)cc3n2)cc1OC	9*
CCCN1CCCc2cc(CCNC(=O)Cc3ccc(F)cc3)ccc21	28*
Cc1c(C(=O)NCC2COc3ccccc3O2)oc2ccc(S(=O)(=O)N3CCOCC3)cc12 (stereo unspecified)	57
Cc1nc(C(F)(F)F)nc(NNC(=O)Nc2ccc(Cl)cc2Cl)c1C	64
CCCCNC(=O)N1CCN(C(c2ccccc2)c2ccccc2)CC1	61
O=C(OC[C@H]1O[C@H](OC(=O)c2cc(O)c(O)c(OC(=O)c3cc(O)c(O)c(O)c3)c2)[C@H](OC(=O)c2cc(O)c(O)c(OC(=O)c3cc(O)c(O)c(O)c3)c2)[C@@H](OC(=O)c2cc(O)c(O)c(OC(=O)c3cc(O)c(O)c(O)c3)c2)[C@@H]1OC(=O)c1cc(O)c(O)c(OC(=O)c2cc(O)c(O)c(O)c2)c1)c1cc(O)c(O)c(OC(=O)c2cc(O)c(O)c(O)c2)c1	29*
O=[N+]([O-])c1ccccc1N1CCOCC1	53
COC(=O)c1ccc2nsnc2c1	61
O=C(COc1ccc(Cl)cc1)NCCNC(=O)c1ccc(NC(=O)C2CC2)cc1	79
CCOC(=O)C1CCN(S(=O)(=O)c2ccc(S(=O)(=O)c3ccccc3)s2)CC1	125
COc1cccc(C(=O)Nc2cc(-c3ccco3)nn2-c2nc(C)c(C)c(=O)[nH]2)c1OC	56
